# Compound activity: PubChem, National Center for Advancing Translational Sciences (NCATS)
# MCF10A rerep – induces DNA re-replication in MCF 10a normal breast cells | MCF 10A DNA re-replication, Hoechst nuclear intensity, 48 h | Potency, µM (top dose mostly 46.1 µM), for the others: at the highest dose activity, positive = re-replication, most hits filed as activators | 350,000 compounds, 2.9% hits; further: % of control where 0% means no effect; nearly all actives have a fitted effect of over 50% in size
# A-T KAP1 phos – potential ataxia-telangiectasia treatments restoring KAP-1 phosphorylation; F2112 A-T fibroblasts, KAP-1 phosphorylation AlphaLISA; neocarzinostatin DNA damage 30 min before lysis; Potency, µM (series often up to 57.5 µM), for inactives: at the highest dose activation, usual class: activators; 320,000 compounds, 0.19% hits; further: % of control where 0% means no effect; nearly all actives have a fitted effect of over 45% in size
#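 hTERT-immortalized A-T patient fibroblasts (F2112), 500 cells/well in OPTI-MEM, 1% FBS, got compounds for 60 min, then NCS for 30 min at 37C. Lysates were then assayed for phospho-KAP-1 by AlphaLISA (anti-pKAP1 donor, anti-KAP1 acceptor beads), 6 hr at 25C.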
# p53 reactivator – restores transcriptional activity of mutant p53; 320,000 compounds, 0.063% hits; AID 504706; Potency, µM (titrated, usually from 92.2 µM), for the others: at the top dose activity change, positive = activation, actives largely listed as activators; H1299 p53-A138V BP100-luciferase reporter, luminescence, 24 h; further: % of control where 0% means no effect; nearly all actives have a fitted effect of over 45% in size
#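 p53-null H1299 cells stably carrying temperature-sensitive p53-A138V and a BP100-luciferase reporter were pinned with compounds (4-point, 1:5 series) and held 24 hrs at 37 deg C. Luminescence was read 10 min after detection reagent.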
# ELG1 genotoxic – inducers of genotoxicity in HEK293T ELG1-luciferase cells; AID 504466; HEK293T ELG1-luciferase reporter, luminescence, 16 h; Potency, µM (highest dose often 46 µM), for inactives: top-dose activity change, positive = activation, usual class: activators; 330,000 compounds, 1.3% hits; further: % of control where 0% means no effect; nearly all actives have a fitted effect of over 60% in size
#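 16 hr compound incubation (37 °C, 5% CO2) of HEK293T cells carrying luciferase-tagged ELG1; luciferase then measured by ONE-Glo luminescence after 30 min at RT.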
# ELG1 DNA repair – blocks ELG1-dependent DNA repair in HEK293T cells; HEK293T ELG1-luciferase reporter, luminescence, 16 h; DNA damage induced by 5-fluorouridine; Potency, µM (doses to about 46.1 µM), for inactives: at the top dose activity change, negative = inhibition, most hits filed as inhibitors; 330,000 compounds, 2.3% hits; AID 504467; further: on the % scale 0 is the no-effect control and ±100 the full control effect; nearly all actives have a fitted effect of over 55% in size
#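 Quantitative HTS, concentration-response format. 2,000 cells/well co-treated with 5-fluorouridine and compound, 16 hr in 5% CO2 at 37 °C; ONE-Glo luminescence read after 30 min.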
# SW480 rereplic – inducers of DNA re-replication in SW480 colon cancer cells; SW480 DNA re-replication, Hoechst DNA content imaging, 48 h; Potency, µM (series often up to 46.1 µM), inactives show top-dose re-replication activation, usual class: activators; 340,000 compounds, 1.8% hits; further: % of control where 0% means no effect; nearly all actives have a fitted effect of over 55% in size
#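 Readout is total intensity of Hoechst-stained nuclei, excited at 405 nm and collected at 500-530 nm. Compound treatment lasted 48 hr at 37 C in 5% CO2 before staining.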
# The depositor's hits bear a star; ? = inconclusive; . = no result shown; [ ] = another dose, or the depositor's remark. In the library only some 7.1% were active in any assay of this set; here they are far more common. The call rests on the fitted dose curve; in most records, active means well fitted curve in the direction sought with a large enough effect; inconclusive means small, poorly fitted or top-dose-only effect, or another doubt; inactive means no such curve, though single readings can be large; an effect the other way counts as inactive or inconclusive. Potency means the concentration at half of the fitted maximal effect.
SMILES,MCF10A rerep,A-T KAP1 phos,p53 reactivator,ELG1 genotoxic,ELG1 DNA repair,SW480 rereplic
O=C(COc1ccc(Cl)cc1Cl)N/N=C/c1ccc[nH]1,12µM*,13%,13%,9%,?,0%
CCOC(=O)c1ccoc1CSCc1ccc(C(=O)OC)o1,?,-5%,5%,21µM*,0%,-12%
COc1cc(/C=N/n2nnnc2Nc2ccccc2)cc(OC)c1OC,0%,3%,-6%,-2%,23µM*,-110%
O=C(c1ccc(Cl)c(Cl)c1)c1cc(-c2ccccn2)c(N2CCOCC2)s1,21µM*,13%,-7%,-1%,-22%,22%
O=C(Cc1ccccc1)NNC(=O)Nc1cccc(Cl)c1,-1%,3%,-10%,-4%,-19%,14%
O=C(c1ccccc1)n1c(=S)nc2ccccn21,-2%,5%,.,0.33µM*,?,-6%
Cc1cccc(NC(=S)NNC(=O)c2ccc(O)cc2O)c1C,12%,-4%,-8%,-12%,10µM*,0%
COc1ccc(OCC(=O)OC2CCCN(C)C2)cc1 (stereo not given),2%,-4%,7%,0%,3%,-5%
Cn1c(=O)cc2c3c(c(N4CCCCC4)ccc31)C(=O)c1ccccc1-2,25%,-4%,-6%,?,?,?
COc1ccc(NC(=O)c2cccc(N3C(=O)C4C5C=CC(C6CC56)C4C3=O)c2)c(OC)c1 (stereo not given),1%,8%,-10%,-12%,?,-2%
COc1ccc(C2/C=C\CN(S(=O)(=O)c3ccc(C)cc3)CC(=O)N2Cc2cccc(F)c2)cc1 (stereo not given),?,18%,0%,-2%,21µM*,11%
CNc1cc(-n2nc(C)cc2-c2ccccc2)ncn1,-3%,13%,-4%,-4%,1%,0%
Cc1ccc(CSCc2nnc(SCC(=O)N3CCN(c4ccccc4)CC3)n2C)cc1,16%,-3%,-3%,-20%,23µM*,2%
O=C1N[C@@H](Cc2c[nH]c3ccccc23)COC(=O)[C@H](Cc2ccc(F)cc2)C/C=C\C[C@@H]1CC(=O)N(CCO)Cc1ccccc1,16%,0%,14%,-9%,23µM*,17%
CC(C)CC1=C/C(=C/c2ccc(-c3ccccc3)o2)C(=O)O1,26µM*,-5%,11%,-2%,21%,2%
C[C@H](CO)N1C[C@H](C)[C@@H](CN(C)S(=O)(=O)c2cccs2)Oc2c(NC(=O)Cc3ccccc3)cccc2C1=O,10%,6%,1%,6%,23%,0%
Cc1cnc(C(=O)OC(C)C(=O)NCc2ccccc2)cn1 (stereo not given),-2%,2%,-1%,0%,6%,-1%
CNC(=O)c1cccc(NC(=O)c2cc(-c3ccccc3)nc3c2cnn3C(C)C)c1,?,-3%,-9%,-4%,7.9µM*,-4%
CCCCCCCCCCCCCC[n+]1ccc(C)cc1,55%,.,.,.,.,?
O=P(O)(CCc1ccncc1)CN1CCCCC1,5.8µM*,-3%,7%,1%,7%,?
O=C(Cn1cnc2sc(-c3ccccc3)cc2c1=O)NCc1ccccc1,4.6µM*,.,8%,?,9%,16µM*
CC(NC(=O)c1cccc(OC2CCN(C3CCN(C)CC3)CC2)c1)c1ccccc1 (stereo not given),-8%,12%,6%,4%,-6%,15%
CCCCC1(C)NC(=S)N2N1C(=S)NC2(C)CCCC (stereo not given),-4%,-4%,-1%,0%,-2%,-37%
COC(=O)COc1ccc2c(=O)c(-c3ccccc3)coc2c1,10%,5%,-1%,-2%,6%,-1%
COc1ccc2c(c1)S/C(=C\C(=O)c1ccncc1)N2C,-3%,-4%,22%,21µM*,?,-12%
SMILES,MCF10A rerep,A-T KAP1 phos,p53 reactivator,ELG1 genotoxic,ELG1 DNA repair,SW480 rereplic
CCOC(=O)c1c(CSC(=N)N)n(-c2ccc(Br)cc2)c2cc(Br)c(OC(C)=O)cc12,10µM*,-8%,-27%,-16%,?,?
O=C(CCNC(=O)c1ccc([N+](=O)[O-])cc1)Nc1ccc(S(=O)(=O)N2CCOCC2)cc1,0%,13%,3%,0%,?,-4%
O=C(CSc1ccc(-c2ccccn2)nn1)Nc1cccc(F)c1,?,3%,?,?,30%,29%
COc1cccc(NC(=O)CN(C)CC(=O)c2c(C)[nH]c3ccccc23)c1,5%,0%,-4%,-1%,-15%,-15%
O=c1cc(O)c2sc(Nc3ccc(F)cc3)nc2[nH]1,16µM*,10%,2%,3%,1%,?
COc1ccc(-c2noc(CCC(=O)NC3CCCCCC3)n2)cc1,?,9%,8%,-2%,0%,?
CCOC(=O)CSc1nnc(-c2c[nH]c3ccccc23)n1CC,1%,5%,-4%,2%,-1%,-7%
Cc1cc(-c2nnc(SCC(=O)N3C(C)CCCC3C)o2)no1 (stereo not given),?,9%,5%,11%,?,6.5µM*
CCOc1ccc(S(=O)(=O)N2CCN(C(=O)C3CC3C)CC2)cc1 (stereo not given),-30%,3%,-2%,1%,-8%,-19%
CCOC(=O)[C@@H]1[C@H]2COc3ccc(Br)cc3[C@H]2N2C(=O)N(c3cccc(Cl)c3)C(=O)[C@]12C,2%,0%,.,1%,11%,3%
Cc1ccc(C(=O)Nc2nnc(C3CCCCC3)s2)o1,-15%,-1%,?,3.7µM*,?,-1%
Cc1cc(N/N=C/c2ccc(O)cc2O)nc(-n2nc(C)cc2C)n1,5.2µM*,1%,-6%,-7%,23µM*,?
COC(=O)c1ccc(CSC(=N)N)o1,?,1%,-10%,3%,-9%,?
CC(C)Cn1c(N)c(C(=O)CSc2ncccn2)c(=O)n(C)c1=O,5%,-10%,6%,-5%,-12%,-11%
O=C(Nc1ccc(N2CCOCC2)c(Cl)c1)c1c(F)c(F)c(F)c(F)c1F,?,1%,1%,2%,-15%,?
CCc1ccc(NC(=O)Cn2nc(C(=O)O)c3ccccc3c2=O)cc1,?,-2%,2%,1%,5%,0%
CC1CCCC(C)N1C(=O)/C=C/c1ccc(S(=O)(=O)N2CCOCC2)cc1 (stereo not given),47%,10%,2%,-6%,13µM*,-62%
CC1CC(C)(C)CC2(C1)NC(=O)N(CC(=O)N1CCN(S(=O)(=O)c3ccc(F)c(F)c3F)CC1)C2=O (stereo not given),7%,.,.,.,.,-18%
O=C1CCC(C(=O)N2CCCC(N3CCN(c4cccc(C(F)(F)F)c4)CC3)C2)=NN1 (stereo not given),-4%,-4%,15%,-4%,7%,-12%
NS(=O)(=O)c1cccc(NC(=O)CSc2nnc(C3CC3)n2-c2ccccc2)c1,-9%,11%,-5%,1%,-2%,9%
Cc1nc2ccc(C(=O)OCC(=O)N(C)c3ccccc3)cc2nc1C,5%,-16%,-4%,0%,4%,-11%
